Screens from PubChem BioAssay.
Sampled rows, rich in hits. Any-hit rate of the full collection: about 10%.
G9a inh: G9a (human) methyltransferase inhibition; Q96KQ7; AID 504332; Potency, µM (highest dose often 102 µM), for the others: at the top dose activity, negative = inhibition, hits mostly inhibitors; G9a H3K9 monomethylation, AlphaScreen, 2 h; actives 8.8% (n = 350,000); note: potency is the fitted concentration of half-maximal effect; nearly all actives have a fitted effect of over 75% in size
Target sequence (Q96KQ7 913-1193 limits assumed): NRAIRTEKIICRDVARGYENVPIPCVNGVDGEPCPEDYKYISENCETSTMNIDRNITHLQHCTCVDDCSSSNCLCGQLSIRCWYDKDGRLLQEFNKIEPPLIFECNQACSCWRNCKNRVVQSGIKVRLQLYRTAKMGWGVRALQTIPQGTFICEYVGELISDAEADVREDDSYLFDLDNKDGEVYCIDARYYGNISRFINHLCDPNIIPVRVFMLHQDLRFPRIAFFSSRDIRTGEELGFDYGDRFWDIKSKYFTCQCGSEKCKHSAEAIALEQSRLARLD
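Compounds were preincubated with 20 nM G9a for 15 min, after which biotinylated H3K9 peptide (500 nM) and SAM (20 uM) started a 2 h room-temperature reaction. Monomethylated product was quantified by antibody-based AlphaScreen chemiluminescence.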
PLK1 PBD inh: blocks phosphopeptide binding to human PLK1 polo-box domain | P53350 | Plk1 PBD binding of FITC phosphopeptide, fluorescence polarization | Potency, µM, inactives show max response, negative = inhibition, hits mostly inhibitors | actives 2.8% (n = 360,000); note: potency is the fitted concentration of half-maximal effect; series mostly up to about 57 µM; nearly all actives have a fitted effect of over 65% in size
VDR inhibitor: vitamin D3 receptor (human) inhibition; VDR-SRC2-3 peptide fluorescence polarization, 2 h; actives 0.93% (n = 400,000); Potency, µM, inactives show max response, negative = inhibition, usual class: inhibitors; AID 504847; note: potency is the fitted concentration of half-maximal effect
Target sequence (P11473 whole entry, looked up): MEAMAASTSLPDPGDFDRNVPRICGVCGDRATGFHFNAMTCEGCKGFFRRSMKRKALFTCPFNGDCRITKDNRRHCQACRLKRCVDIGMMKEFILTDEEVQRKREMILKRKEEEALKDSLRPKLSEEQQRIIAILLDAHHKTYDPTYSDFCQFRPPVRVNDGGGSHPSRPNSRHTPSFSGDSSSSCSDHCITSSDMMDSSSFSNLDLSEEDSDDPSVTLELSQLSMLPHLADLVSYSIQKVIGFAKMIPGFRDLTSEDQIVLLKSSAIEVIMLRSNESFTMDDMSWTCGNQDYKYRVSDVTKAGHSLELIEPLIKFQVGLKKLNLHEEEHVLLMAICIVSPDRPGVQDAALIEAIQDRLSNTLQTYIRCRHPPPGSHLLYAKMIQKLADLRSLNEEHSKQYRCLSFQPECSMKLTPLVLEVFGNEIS
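Reagent solutions, kept cold and dark, are dispensed first; compounds are then pinned in at 23 nl, plates briefly spun, and incubated 2 h at ambient temperature. Inhibition of VDR–SRC2-3 peptide binding is read by fluorescence polarization.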
CCT modulator: cytosolic chaperonin activity modulation | purified chaperonin ATPase assay, HTRF ADP detection, 30 min | activity change, % (test concentration not listed), hits read low | actives 0.3% (n = 360,000); in the data active = activity change below about -30%
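Nucleotide hydrolysis assay: TRiC at 20–40 nM final (set by batch activity) with 10 uM ATP, 30 min at 37 °C, in presence of 76 uM compound. Detection by competitive ADP HTRF, 30 min ambient.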
Sfp PPTase inh: blocks B. subtilis Sfp PPTase activity; Q9F4F7; Biochemical Sfp PPTase activity, qHTS; Potency, µM, for the others: largest response in the series, negative = inhibition, hits mostly inhibitors; actives 3.5% (n = 310,000);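 note: the enzyme is Sfp with the accession as filed and its product quenches rhodamine fluorescence; potency is the fitted concentration of half-maximal effect; 0% = enzyme reaction without inhibitor and -100% = no enzyme wells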
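With Hepes-Na pH 7.6 buffer containing 10 mM MgCl2, Sfp (15 nM) modified BHQ-2-YbbR (12.5 uM) using rhodamine-CoA (5 uM). Two reads 30 minutes apart at 525/598 nm yielded each well's rate.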
MmCpn inh: blocks the Methanococcus maripaludis chaperonin Mm-Cpn; purified Mm-Cpn ATPase, ADP Transcreener TR-FRET; Potency, µM (titrated, usually from 76.9 µM), for the others: top-dose activity, negative = inhibition, hits mostly inhibitors; actives 0.031% (n = 330,000); AID 504842; note: potency is the fitted concentration of half-maximal effect; nearly all actives have a fitted effect of over 80% in size
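ATP (10 uM final) was added to archaeal chaperonin (25 nM final) after 10 min exposure to test compound at 37°C; after 30 min further incubation, ADP was detected by competitive TR-FRET.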
The depositor's hits bear a star; ? = inconclusive; · = no result shown; ! = a repeat was not active; [ ] = dose if it differs, or a comment. Unless noted, calls come from the whole dose curve; as a rule, active = well fitted curve in the direction sought with a large enough effect; inconclusive = small, poorly fitted or top-dose-only effect, or another doubt; inactive = no such curve, though single readings can be large; an effect the other way counts as inactive or inconclusive. Unless noted, % is set by controls: 0 for no effect and ±100 for the full control effect.

SMILES	G9a inh	PLK1 PBD inh	VDR inhibitor	CCT modulator	Sfp PPTase inh	MmCpn inh
CCN(CC)c1ccc(NC(=O)Nc2cccc(C(C)=O)c2)cc1	1.8µM*	-10%	1%	0	-26%	·
CCc1ccc(N=C2NC(=O)/C(=C/c3cc(OC)c(O)c(OC)c3)S2)cc1	?	13%	-23%	0	-11%	-2%
CCCCOc1ccc2c(c1)C(=O)c1cc(O)ccc1-2	32µM*	-10%	-19%	-3	-2%	1%
C(=N\Nc1nn2cnnc2c2ccccc12)/c1ccco1	-24%	-4%	?	-1	50µM*	1%
Cc1cccc(C(=O)Nc2nnc(SCc3cc(=O)n4cccc(C)c4n3)s2)c1	-6%[59 µM]	·	-3%	·	·	·
Cc1cccc(N2CCN(C(=S)c3ccc(-c4ccccc4[N+](=O)[O-])o3)CC2)c1	11µM*	?	-11%	0	?	-2%
Cc1ccc(S(=O)(=O)Oc2ccccc2/C=C2/SC(=O)NC2=O)cc1	·	-16%	-17%	2	7%	4%
O=C(Nc1ncccc1O)c1ccc(NS(=O)(=O)c2ccc3[nH]c(=O)[nH]c3c2)cc1	71µM*	-8%	1%	-4	·	-1%
COc1ccc(NC(=O)C(CCS(C)(=O)=O)NC(C)=O)cc1 (stereo unspecified)	-29%[12.7 µM]	-23%	-16%	0	10%	-5%
CCOc1ccc(-n2c(SCC(=O)N3CCCCCC3)nc3c([nH]c4ccccc43)c2=O)cc1	12%[59 µM]	·	-8%	·	·	·
Cc1c(CCOC(=O)C23CC4(C)CC(C)(CC(C)(C4)C2)C3)sc[n+]1CC(=O)c1ccccc1	·	-7%	-19%	-4	?	1%
CN(C)CCN(C(=O)c1ccco1)c1nc2cc3c(cc2s1)OCCO3	·	1%	-7%	0	1%	-6%
O=C(Nc1nnc(SCC(=O)N2CCOCC2)s1)C1CC(=O)N(c2ccc(F)cc2)C1 (stereo unspecified)	19%[12.7 µM]	-22%	-9%	-1	?	-5%
O=C(Cc1ccccc1)Nc1ccc2oc(-c3cccnc3)nc2c1	7%[12.7 µM]	-4%	6%	-3	3%	?
Cc1ccc(NC(=O)CN2C(=S)NC(C)(C)CC2C)cc1Cl (stereo unspecified)	16µM*	?	-17%	-4	6%	1%
O=C(CSc1oc(-c2cccs2)nc1S(=O)(=O)c1ccccc1)NC1CCCCC1	-10%[2.33 µM]	-18%	2%	-2	40µM*	1%
CCN1C(=O)/C(=C2\C=Cc3ccccc3N2CC)OC1=S	·	-3%	-1%	-2	·	·
COc1ccc2c(C)c(CCC(=O)NCc3ccccc3OC)c(=O)oc2c1	1%[59 µM]	·	5%	·	·	·
CCC1Sc2ccc(S(=O)(=O)CCC(=O)Nc3ccc(C(=O)OC)cc3)cc2NC1=O (stereo unspecified)	11%[59 µM]	15µM*	?	-1	15%	-2%
Cc1cccc(OCC(=O)Nc2nonc2-c2ccc(Br)cc2)c1C	-2%[59 µM]	·	11%	·	·	·
Clc1ccc(Cn2nc(-c3ccccc3)nc2-c2ccccc2)cc1	6%[59 µM]	24µM*	-29%	-5	-10%	0%
Cc1c(Cl)cccc1-n1nnc(-c2nc(-c3ccc4c(c3)OCO4)no2)c1C	0%[59 µM]	·	5%	·	·	·
CCOc1ccc(CN(C)CC(=O)Nc2ccc3c(c2)CCC3)cc1OC	0%	-3%	-16%	-1	8%	-3%
O=C(c1ccc(Cl)cc1)n1nc(-c2ccco2)nc1NCc1cccs1	3%[59 µM]	·	10%	·	·	·
COc1ccccc1NC(=O)c1sc2nc3c(cc2c1N)CCCCCC3	-5%[59 µM]	·	-1%	·	·	·
SMILES	G9a inh	PLK1 PBD inh	VDR inhibitor	CCT modulator	Sfp PPTase inh	MmCpn inh
CC(=O)N1CCN(C(=S)Nc2ccc(SC(F)F)cc2)CC1	3%	21µM*	-6%	3	16%	-3%
COc1ccc(OC(=O)c2nc(SCc3ccccc3F)ncc2Cl)cc1	42%[59 µM]	·	2%	·	·	·
S=C(NCc1ccncc1)NC1CCCC1	50µM*	-7%	-18%	-4	6%	-1%
COCCn1c(C)cc(C2=NNC(=Nc3ccccc3)SC2)c1C	?	-15%	8%	2	22µM*	1%
CC(C)OC(C)C	·	·	-12%	·	8%	·
O=C(c1cccc([N+](=O)[O-])c1)N1CCN(CCc2ccncc2)CC1	6%[59 µM]	·	10%	·	·	·
O=C(CCCCn1c(=S)[nH]c2ccsc2c1=O)NCc1ccco1	22µM*	-18%	-13%	0	?	-1%
Cc1cc2n(n1)SC(Nc1cccc3ccccc13)N2 (stereo unspecified)	0.63µM*	-19%	-11%	0	-12%	-2%
CC(C)Nc1nc(Cl)nc(N(C#N)CN2C(=O)c3ccccc3C2=O)n1	28µM*	?	-16%	-3	-11%	-1%
Cc1ccc(Cn2c(=O)n(CCc3ccccc3)c(=O)c3sc4ccccc4c32)cc1	3%[59 µM]	·	-7%	·	·	·
COc1ccc(-n2cc(C(=O)NCc3ccccc3)c3ccccc3c2=O)cc1	?	·	3%	·	·	·
COc1ccc(N/N=C(C)/C(=N/O)C(=O)Nc2ccccc2)cc1	22µM*	-24%	8%	2	4%	2%
C=CCNC(=S)NNC(=O)COc1cccc(Cl)c1	25µM*	-27%	5%	-1	10%	2%
Clc1ccc(OCCCc2nc(-c3cccnc3)no2)c(Cl)c1	137%	4%	-2%	-2	32µM*	-1%
Cc1ccc(-c2ccc(SCC(=O)N3CCN(c4ccccc4)CC3)nn2)cc1	-8%	7%	0%	-2	-14%	0%
CCC(=O)NC[C@H](Cc1ccc(OCCc2nc(-c3ccccc3)oc2C)cc1)N/C(C)=C\C(=O)c1ccc(C(F)(F)F)cc1	·	·	0%	·	9%	·
Cc1nn(CC(=O)NCCc2ccc(Cl)cc2)c(=O)c2cccn12	-10%[59 µM]	27µM*	?	-1	18%	7%
CCC(=O)N1CCc2cc(Br)cc(S(=O)(=O)NCCc3ccc(C)cc3)c21	-3%[59 µM]	·	8%	·	·	·
COC(C(=O)Nc1ccc(NC(=O)C(OC)c2ccccc2)cc1)c1ccccc1 (stereo unspecified)	50µM*	5%	-21%	0	20%	-3%
Nc1ccc(Cl)c(S(=O)(=O)Nc2cccc(Cl)c2)c1	-6%	0%	-12%	1	0%	0%
